Test results: PubChem BioAssay AID485364 (National Center for Advancing Translational Sciences (NCATS), 2010)
Out of some 360,000 compounds screened, about 11,000 (3.1%) were called active. Another 4% or so got no clear call; they are omitted. The sample as a whole holds a higher share of actives than the screen did. Values without a mark were called inactive. Calls follow the shape of the dose curve; as a rule, active = well fitted inhibition curve with a large enough effect; inconclusive = small, poorly fitted or top-dose-only effect; inactive = no such curve, though single readings can be large or run the other way.

The molecules below were run against Schistosoma mansoni thioredoxin glutathione reductase (TGR) (UniProt Q962Y6) (assay: qHTS Assay for the Inhibitors of Schistosoma Mansoni Peroxiredoxins). Conditions: purified TGR, DTNB reduction, TNB absorbance 405 nm; series mostly up to 114 µM; activity change, negative = inhibition: at the top concentration.
Method in brief: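 TGR 20 nM + NADPH 100 uM (dispensed conc.), cpd preinc 15 min RT; start with NADPH (500 uM addition) then DTNB (15 mM addition). Kinetic TNB absorbance, 405 nm filter. Four-parameter Hill fit across titration.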
% is scaled to controls: 0 for no effect and ±100 for the full control effect; potency is read from the fitted curve at half-maximal effect.
Also: nearly all actives have a fitted effect of over 60% in size.

SMILES | activity change, negative = inhibition | Potency
CCC(C)c1ccc2oc(-c3ccc(NC(=O)c4cc5ccccc5o4)cc3)nc2c1 (stereo not given) | 0.847% | –
COC(=O)c1ccc(NC(=O)CSc2n[nH]c(-c3ccccc3)n2)cc1 | 6.33% | –
CC(=O)Nc1ccc(S(=O)(=O)N2CCN(c3ccccc3)CC2)cc1 | 14.6% | –
Cc1c(NC(=O)/C=C/C(=O)O)cccc1[N+](=O)[O-] | – | 50.1 µM (active)
O=C(COC(=O)[C@H](Cc1ccccc1)NC(=O)c1cccs1)Nc1cc(F)ccc1F | 2.43% | –
Brc1cccc(-c2nnn3c2nc(NC2CCCCC2)c2ccccc23)c1 | 37% | –
Cc1ccc(CCNC(=O)c2nnc(Cc3cccc(F)c3)o2)cc1 | -8.78% | –
CCCC[C@]12Cc3cc(OC)c(OC)cc3C(O1)C1=C(CC3(CCCCC3)OC1=O)O2 | – | 11.2 µM (active)
O=C(CSc1ccc(-c2ccc(F)cc2)nn1)Nc1ccc2c(c1)OCCO2 | 7.31% | –
CC(=O)c1ccc(S(=O)(=O)Nc2ccc(C(=O)NCC(c3ccccc3)N(C)C)cc2)cc1 (stereo not given) | – | 14.1 µM (active)
CN(Cc1cccc2ncccc12)C(=O)CC1C(=O)NCCN1Cc1ccc(F)cc1 (stereo not given) | – | 35.5 µM (active)
CC(C)(C)c1ccc(C(=O)N2CCC(c3nc(-c4ccc(S(=O)(=O)N5CCCC5)cc4)no3)CC2)cc1 | 0.494% | –
CCOC(=O)c1c(C)oc2nc(C)nc(N(CC(C)C)CC(C)C)c12 | -0.372% | –
CN=C1S/C(=C\c2c(OC)cc(OC)cc2OC)C(=O)N1C | -16.8% | –
Cc1ccc(Cl)cc1NC(=O)CCS(=O)(=O)c1ccc(Br)s1 | -2.26% | –
O=C(CSc1nccn1Cc1ccc(F)cc1)NCc1ccccc1 | 1.52% | –
CCCCC(CC)CNC(=O)C1CCN(S(=O)(=O)c2cccc3nsnc23)CC1 (stereo not given) | -3.56% | –
CC1Cc2cc(/C(O)=C3\C(=O)C(=O)N(CCN4CCOCC4)C3c3ccccc3F)ccc2O1 (stereo not given) | -26.7% | –
Cc1ccc(-n2nc(C)c(/C=N/NC(=O)c3cccs3)c2Cl)cc1 | -6.16% | –
COc1cc(OC)cc(C(=O)NCCc2csc3nc(-c4ccccc4F)nn23)c1 | 2.26% | –
Cn1c(=O)c2c(-c3ccccc3Br)n(Cc3ccccc3)cc2n(C)c1=O | 4.79% | –
Cc1cccc(-n2c(O)c(C=NC34CN5CN(CN(C5)C3)C4)c(=O)[nH]c2=O)c1 | – | 7.94 µM (active)
C/C(=C\c1ccco1)C1Nc2cccc3cccc(c23)N1 | – | 3.55 µM (active)
CCc1nn(CCCC(=O)NCc2ccccc2OC)c(=O)c2cc3occc3n12 | 6.78% | –
Cc1c(CNC(C)c2ccccc2)c(C(=O)O)c(C)n1Cc1c(F)cccc1Cl (stereo not given) | -1.38% | –

SMILES | activity change, negative = inhibition | Potency
CCN(CC)c1ccc2oc(=O)c(C)nc2c1 | – | 35.5 µM (active)
COc1ccccc1C1=Nc2cccc3cccc(c23)N1 | -6.48% | –
O=C(CCn1c(=O)c2sccc2n(Cc2ccc(F)cc2)c1=O)NCc1ccc2c(c1)OCO2 | 2.35% | –
CCOc1ccc(NC(=O)C(=O)NCCc2csc3nc(-c4ccccc4F)nn23)cc1 | -0.856% | –
CO/N=C/c1ccc(N2CCN(C(=O)c3cccc(Cl)c3)CC2)c([N+](=O)[O-])c1 | -1.75% | –
O=C(/C=C/c1ccco1)Nc1cccc(-c2nc3ccccc3[nH]2)c1 | – | 14.1 µM (active)
Cc1cn(C)c(CC(=O)NCc2ccccc2)c1C(=O)O | 6.43% | –
Cc1ccc(CCNC(=O)C2CCN(c3nnc(-n4cccc4CNc4ccc(C)cc4)s3)CC2)cc1 | -9.8% | –
COc1ccc2[nH]c(=O)c(CN(Cc3nnnn3CCc3ccccc3)CC3CCCO3)cc2c1 (stereo not given) | -3.1% | –
Cc1ccc(-n2ncc3c(=O)[nH]cnc32)c(C)c1 | 0% | –
COc1cc(C2CC(=O)N3CN(Cc4ccccc4)CSC3=C2C#N)ccc1OCc1ccccc1 (stereo not given) | – | 8.91 µM (active)
Cc1ccccc1NC(=O)CN1C(=O)C(C)(C)c2ccccc21 | 5.62% | –
CCCCC12CN3CC(C)(CN(C1)C3c1ccc(O)c(OC)c1)C2=O (stereo not given) | -4.55% | –
Clc1ccc(CSc2nnc3c(n2)[nH]c2ccccc23)cc1 | 10.3% | –
CC1(C)CC(=O)C(N=Nc2ccc(S(=O)(=O)N3CCCCCC3)cc2)=C(O)C1 | -12% | –
COCCCNC(=O)Cc1ccc(-n2c(C)nc3cccnc32)cc1 | -7.9% | –
CCOC(=O)c1cc2c(=O)n3ccccc3nc2n(Cc2ccco2)c1=NC(=O)c1ccc(F)cc1 | -33.8% | –
O=S(=O)(NCC(c1ccco1)N1CCOCC1)c1cc(F)ccc1F (stereo not given) | -10% | –
O=C(C1COc2ccccc2O1)N(Cc1cccnc1)c1nc2c(F)cc(F)cc2s1 (stereo not given) | -3.03% | –
CCC1CCCCN1C(=S)Nc1ccc(C(C)=O)cc1 (stereo not given) | -6.57% | –
CCS(=O)(=O)N1CCc2cc(C(=O)NCc3ccc(C)cc3)ccc21 | 0.0863% | –
NS(=O)(=O)c1cccc(NC(=O)COC(=O)/C=C/c2ccco2)c1 | – | 6.31 µM (active)
Cc1cc(NC(=O)CCC(=O)N(CC(=O)NC2CCCC2)c2ccc(F)cc2)no1 | -9.59% | –
Cc1cccc2c(=O)cc(CSc3ccccc3NC(=O)C(C)C)[nH]c12 | 4.74% | –
CCOc1ccccc1NC(=O)NC1CCCCCCC1 | -7.77% | –
